Sampled rows, rich in hits. Any-hit rate of the full collection: about 13%.
ALDH1A1 block: qHTS Assay for Inhibitors of Aldehyde Dehydrogenase 1 (ALDH1A1); Aldehyde dehydrogenase 1A1 (Homo sapiens), P00352; Purified ALDH1A1, NADH fluorescence, propionaldehyde substrate; Potency, µM (titrated, usually from 75.3 µM), for the others: at the top dose activity, negative = inhibition, hits mostly inhibitors; 7.3% of 220,000 active; AID 1030, 2008; active = well fitted inhibition curve with a large enough effect, not every such curve was filed as active; inconclusive = small, poorly fitted or top-dose-only effect, or another doubt; inactive = no such curve, though single readings can be large or run the other way;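 also: potency is read from the fitted curve at half-maximal effect; plate controls were no enzyme wells and a reference inhibitor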
KDM4E inh: qHTS Assay for Inhibitors of Human Jumonji Domain Containing 2E (JMJD2E); 1.6% of 230,000 active; Potency, µM (series often up to 57.1 µM), inactives show at the top dose activity change, negative = inhibition, hits mostly inhibitors; JMJD2E catalytic domain, FDH-coupled NADH fluorescence (FDH is formaldehyde dehydrogenase); Lysine-specific demethylase 4E (Homo sapiens), B2RXH2; active = well fitted inhibition curve with a large enough effect, not every such curve was filed as active; inconclusive = small, poorly fitted or top-dose-only effect, or another doubt; inactive = no such curve, though single readings can be large or run the other way;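 also: potency is read from the fitted curve at half-maximal effect; 0% = wells with enzyme and -100% = buffer wells without enzyme; nearly all actives have a fitted effect of over 50% in size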
Target sequence (B2RXH2 1-337 limits assumed): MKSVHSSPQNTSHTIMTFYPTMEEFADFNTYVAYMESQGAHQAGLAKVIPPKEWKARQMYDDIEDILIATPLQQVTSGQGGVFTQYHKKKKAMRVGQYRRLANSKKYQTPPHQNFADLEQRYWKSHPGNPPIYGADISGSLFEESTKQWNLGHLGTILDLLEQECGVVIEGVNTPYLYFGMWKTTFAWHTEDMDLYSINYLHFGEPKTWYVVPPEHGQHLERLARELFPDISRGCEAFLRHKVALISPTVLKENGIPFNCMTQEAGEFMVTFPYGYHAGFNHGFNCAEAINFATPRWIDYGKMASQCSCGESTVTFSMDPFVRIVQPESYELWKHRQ
LMNA splice mod: qHTS Assay for Modulators of Lamin A Splicing; HeLa LMNA splicing GFP/RFP minigene ratio, 48 h; Potency, µM (doses to about 46.1 µM), for the others: at the highest dose ratio change, negative = inhibition, most hits filed as inhibitors; 0.01% of 200,000 active; active = well fitted inhibition curve with a large enough effect in the signal ratio, with a control signal flat, not every such curve was filed as active; inconclusive = small, poorly fitted or top-dose-only effect, or effect the other way, or a change in a side signal; the % refers to the signal ratio; also: potency is read from the fitted curve at half-maximal effect; % is scaled to controls: 0 for no effect and ±100 for the full control effect
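S3 HeLa cells stably expressing lamin A-EGFP splicing minigene plus DsRed2, 600 cells/well, 48 h compound exposure at 37C. Laser-scanning cytometry; analysed as GFP (500-530 nm)/RFP (575-640 nm) total intensity ratio; 0.5% DMSO vehicle.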
miR-21 act: qHTS Assay for Modulators of miRNAs and/orActivators of miR-21. HeLa miR-21 FLuc reporter, luciferase, 48 h. Potency, µM (series often up to 38.3 µM), without a hit: top-dose activity change, positive = activation, actives largely listed as activators. 340,000 tested, under 10 active;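 also: % of control where 0% means no effect; miR-21 action dims this reporter so a rising signal means less miR-21 action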
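Using DMEM plus 10% FBS, HeLa miR-21-FLuc cells are incubated with test compounds (final up to about 40uM) for 48 hours; firefly luciferase signal is then imaged following reagent-mediated lysis.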
G9a block: qHTS Assay for Inhibitors of Histone Lysine Methyltransferase G9a. G9a H3K9 monomethylation, AlphaScreen, 2 h. Potency, µM (series often up to 102 µM), without a hit: at the highest dose activity, negative = inhibition, actives largely listed as inhibitors. Histone-lysine N-methyltransferase EHMT2 (Homo sapiens), Q96KQ7. 8.8% of 350,000 active; also: potency is read from the fitted curve at half-maximal effect; % is scaled to controls: 0 for no effect and ±100 for the full control effect; nearly all actives have a fitted effect of over 75% in size
Target sequence (Q96KQ7 913-1193 limits assumed): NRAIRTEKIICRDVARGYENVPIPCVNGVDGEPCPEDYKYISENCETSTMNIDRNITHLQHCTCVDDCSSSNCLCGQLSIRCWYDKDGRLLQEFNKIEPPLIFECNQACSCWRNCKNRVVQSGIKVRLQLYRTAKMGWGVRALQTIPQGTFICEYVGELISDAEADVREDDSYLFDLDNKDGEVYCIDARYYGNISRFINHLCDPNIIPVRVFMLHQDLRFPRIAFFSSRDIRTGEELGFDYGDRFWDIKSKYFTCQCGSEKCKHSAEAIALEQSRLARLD
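Quantitative HTS format: methyltransferase activity on a biotin-tagged H3K9 peptide is measured by AlphaScreen, using a rabbit anti-monomethyl-H3K9 antibody with streptavidin donor and anti-IgG acceptor beads. Final levels are 20 nM enzyme, 500 nM peptide, 20 uM SAM; 2 h RT.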
Sfp inh: qHTS Assay for Inhibitors of Bacillus subtilis Sfp phosphopantetheinyl transferase (PPTase) | 4'-phosphopantetheinyl transferase ffp (Bacillus subtilis), Q9F4F7 | Biochemical Sfp PPTase activity, qHTS | Potency, µM, for inactives: largest response in the series, negative = inhibition, most hits filed as inhibitors | 3.5% of 310,000 active;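 also: the enzyme is Sfp with the accession as filed and its product quenches rhodamine fluorescence; potency is read from the fitted curve at half-maximal effect; 0% = enzyme reaction without inhibitor and -100% = no enzyme wells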
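Buffer: 50 mM Hepes-Na pH 7.6, 10 mM MgCl2, 0.01% Nonidet P-40, 0.01% BSA. Enzyme 15 nM, pre-exposed to compound 15 min; substrates then added and fluorescence change tracked over 30 min.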
Starred values were filed as active, the others as inactive; ? = inconclusive; . = no result shown; [ ] = another dose, or the depositor's remark. Unless noted, calls follow the shape of the dose curve; as a rule, active = well fitted curve in the direction sought with a large enough effect; inconclusive = small, poorly fitted or top-dose-only effect, or another doubt; inactive = no such curve, though single readings can be large; an effect the other way counts as inactive or inconclusive.

SMILES | ALDH1A1 block | KDM4E inh | LMNA splice mod | miR-21 act | G9a block | Sfp inh
CCN(Cc1ccccc1)C(=O)CSc1nncn1C | 32µM* | -3% | ? | 6% | 56µM* | 8%
COc1ccc(N2C(=O)CC(N3CCC(O)(c4cccc(C(F)(F)F)c4)CC3)C2=O)cc1 (stereo not drawn) | ? | 0% | 7% | -7% | 40µM* | -1%
Cc1ccc(C(=O)N2CCN(c3ncccn3)CC2)cc1S(=O)(=O)N1CCCCC1 | -8% | 0% | 1% | -14% | ? | -19%
CCC(=O)Nc1cccc(NC(=S)NC(=O)c2ccc(Cl)cc2)c1 | ? | -7% | ? | -54% | 5%[59 µM] | -1%
COc1cc(NC(=O)Nn2cnnc2)cc(OC)c1OC | . | . | . | -1% | 45µM* | 21%
O=C(/C=C/c1cccs1)NC(=S)NNC(=O)c1ccccc1O | ? | ? | ? | 22% | 10µM* | 37%
CCCN(S(=O)(=O)c1ccccc1F)S(=O)(=O)c1ccccc1Br | . | . | . | 5% | -2%[59 µM] | 5%
COc1ccc(OCC(=O)NC(=S)Nc2ccc3c4c(cccc24)CC3)cc1 | 16µM* | -7% | -1% | -3% | -2% | -22%
CCN(CC)S(=O)(=O)c1ccc2c(c1)N(CC(=O)N1CCN(c3cccc(Cl)c3)CC1)C(=O)CO2 | . | . | 4%[46 µM] | 5% | -22%[59 µM] | .
O=S(=O)(c1ccccc1)c1nc(-c2ccccc2)oc1N1CCCCC1 | 0.45µM* | -23% | 9% | -3% | 22µM* | ?
Nc1nc(NCc2ccco2)nc(N2CCN(Cc3ccccc3)CC2)c1[N+](=O)[O-] | -5% | 7% | . | 9% | 35µM* | 1%
O=C(CCCc1nc(-c2ccccc2)no1)NCc1cccnc1 | 14µM* | 1% | ? | 0% | ? | -6%
CC(C)(C)c1ccccc1OCCCCCn1ccnc1 | ? | -1% | . | 9% | ? | 56µM*
Oc1ccc2ccccc2c1C1Nc2cccc3cccc(c23)N1 | ? | 28µM* | 13% | 10% | 5µM* | -9%
C=CCOc1ccccc1/C=c1\sc2nc(=O)c(C)nn2c1=O | 22µM* | 2% | -3% | -7% | ? | ?
Cc1ccc(S(=O)(=O)N(C)C)cc1NC(=S)NC(=O)C12CC3CC(CC(C3)C1)C2 | ? | 13% | ? | -6% | -17%[59 µM] | -6%
CCN(CC)c1ccc(/C=N\NC(N)=O)cc1 | ? | ? | -18% | -41% | ? | -8%
CCCCn1c(NCc2ccncc2)nc2ccccc21 | 18% | -4% | . | 2% | -9% | 19%
NC(=O)CNc1n[nH]c(=S)[nH]c1=O | 0% | -12% | 4%[46 µM] | 2% | . | 79µM*
O=C(CN1CCN(S(=O)(=O)c2ccc(Br)cc2)CC1)Nc1ccccc1F | 28µM* | 5% | 0% | 1% | 20%[59 µM] | -4%
Cn1c(SCC(=O)N2CCOCC2)nnc1-c1cccc(NC(=O)c2ccccc2F)c1 | 25µM* | -6% | 1% | -4% | ? | 11%
O=C(Nc1ccccc1)Nc1cnccn1 | . | . | . | -14% | 51% | 10%
C=CCNC(=O)c1ccc(N(Cc2ccccc2)S(C)(=O)=O)cc1 | . | . | . | 3% | 29%[59 µM] | 4%
Nc1cc(=O)nc(SCC(=O)Nc2ccc(F)cc2)n1CCc1ccccc1 | . | . | . | 1% | 1%[59 µM] | .
COc1ccc2[nH]c(C(=O)O)c(NC(=O)c3cc(OC)c(OC)c(OC)c3)c2c1 | . | . | . | 0% | ? | 4%
SMILES | ALDH1A1 block | KDM4E inh | LMNA splice mod | miR-21 act | G9a block | Sfp inh
Cc1cn(CCOc2ccc(Cl)cc2)c(=O)[nH]c1=O | . | . | . | -5% | 6% | 7%
CCCCn1c(NCc2ccc(N(C)C)cc2)nc2ccccc21 | 14µM* | 0% | . | 5% | ? | ?
Cc1cc(Br)ccc1OCCNCc1ccccc1 | -7% | ? | -13%[46 µM] | -18% | 7.9µM* | -5%
COc1ccc(C(=O)Cn2c(Br)nc3c2c(=O)n(C)c(=O)n3C)cc1 | -3% | 16% | ? | 4% | -1%[59 µM] | 50µM*
COc1ccc(NS(=O)(=O)c2ccc(C)c(NC(=O)CN3C(=O)NC4(CCCC4)C3=O)c2)cc1 | . | . | . | . | 24%[2.33 µM] | .
CN1CCN(c2ccc(CNC(=O)c3ccco3)cc2)CC1 | 4% | -3% | 14%[46 µM] | 2% | . | -2%
CCC(/C=C1\Sc2ccc(OC)cc2N1CC)=C\c1sc2ccc(OC)cc2[n+]1CCCS(=O)(=O)[O-] | 1.3µM* | -1% | -2%[46 µM] | 9% | 20µM* | 50µM*
COc1ccccc1N1CCN(CCN(C(=O)c2ccc(I)cc2)c2ccccn2)CC1 | . | . | . | . | 21µM* | .
O=C1c2ccccc2C(=O)N1CCC(c1ccc(F)cc1)c1ccco1 (stereo not drawn) | 10µM* | 1% | 14% | -12% | ? | 14µM*
COc1cccc(OCCn2cc(C(=O)c3ccco3)c3ccccc32)c1 | 22µM* | ? | ? | 6% | -11%[12.7 µM] | 5%
O=C(O)Cc1sc(N/N=C\c2ccncc2)nc1-c1ccccc1 | . | ? | . | 16% | 2µM* | 28µM*
CCOC(=O)c1cc(-c2ccccc2)n(CCC(=O)Nc2ccc(C(F)(F)F)cc2)c1C | . | . | -4%[46 µM] | ? | -51%[59 µM] | .
CN1CC(=O)N(CC(=O)N2N=C(c3ccc(Cl)cc3)CC2c2ccco2)C1=O (stereo not drawn) | ? | -4% | ? | -22% | ? | 20µM*
CCCCOc1ccc(C(=O)NCC2(N3CCN(C)CC3)CCCCC2)cc1 | . | . | ? | -16% | -38%[59 µM] | .
CCCCOc1ccc(C2c3c(-c4ccccc4O)n[nH]c3C(=O)N2Cc2ccncc2)cc1OC (stereo not drawn) | . | . | . | ? | 8%[59 µM] | .
CCCc1cc(=O)oc2cc(OC(C)C(=O)NC3CC(C)(C)NC(C)(C)C3)ccc12 (stereo not drawn) | . | . | . | 0% | 7.1µM* | 8%
